Assay in all cases: DAPPL (digital affinity profiling via proximity ligation, sequencing); 10 mM Tris-HCl pH 7.5, 50 mM NaCl, 1 mM DTT, 4% glycerol, room temperature, 30 min; GST-TFs on glutathione beads, 16-mer random dsDNA library, 0.1% formaldehyde crosslink after washing; high values mean tight binding
In test [1] the target is T1, FEV (Homo sapiens, UniProt Q99581 1-238).
T1 sequence: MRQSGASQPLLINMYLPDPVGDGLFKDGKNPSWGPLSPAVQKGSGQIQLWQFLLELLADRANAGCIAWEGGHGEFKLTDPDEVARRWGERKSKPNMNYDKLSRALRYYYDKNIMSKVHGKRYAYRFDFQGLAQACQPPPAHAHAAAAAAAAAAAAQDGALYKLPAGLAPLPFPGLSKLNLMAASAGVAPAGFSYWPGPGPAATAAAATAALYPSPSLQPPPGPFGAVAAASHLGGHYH
The settings on record: protein: recombinant; tags: N-terminal GST; dsDNA, one strand shown. In short, it runs like this:
(§1)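 Beads coated with glutathione captured GST-fused human transcription factors that had been expressed in yeast, and the factors were then given DNA barcodes and pooled with a tag-only sample. The pools were incubated with 200 nmole of a random double-stranded 16-mer DNA library in Tris/NaCl/DTT/glycerol buffer for 30 min at room temperature, washed, crosslinked with 0.1% formaldehyde and proximity-ligated with BsaI/T4 ligase at 37 °C for 1 h. PCR amplification and Illumina NextSeq500 sequencing came last. Binding signal is each hexamer's read frequency for a factor divided by its frequency for the tag-only sample.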

For test [2], the target named is ETV5 (Homo sapiens, UniProt P41161 1-510). The settings on record: protein: recombinant; tags: N-terminal GST; dsDNA, one strand shown. A digest of the protocol: as §1
Sequence of ETV5 (P41161 whole entry): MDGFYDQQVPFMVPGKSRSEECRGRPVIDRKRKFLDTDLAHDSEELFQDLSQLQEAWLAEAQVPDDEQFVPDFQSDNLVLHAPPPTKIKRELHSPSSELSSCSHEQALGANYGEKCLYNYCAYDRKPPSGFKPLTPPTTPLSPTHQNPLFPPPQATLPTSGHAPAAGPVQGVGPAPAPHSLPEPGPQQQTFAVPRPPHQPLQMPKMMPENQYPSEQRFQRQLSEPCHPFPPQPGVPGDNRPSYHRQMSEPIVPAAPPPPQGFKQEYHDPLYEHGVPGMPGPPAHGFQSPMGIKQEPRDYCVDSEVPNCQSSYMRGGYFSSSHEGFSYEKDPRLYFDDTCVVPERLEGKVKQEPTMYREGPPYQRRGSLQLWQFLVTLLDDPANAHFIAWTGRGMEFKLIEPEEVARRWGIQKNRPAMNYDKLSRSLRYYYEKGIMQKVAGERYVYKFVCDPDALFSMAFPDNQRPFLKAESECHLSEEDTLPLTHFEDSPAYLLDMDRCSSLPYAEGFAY
Test [3] deals with HSF1 (Homo sapiens, UniProt Q00613 1-529). The following applies: protein: recombinant; tags: N-terminal GST; chain copies: 3; dsDNA, one strand shown. A digest of the protocol:
as §1

Test [4] deals with T2, SPIC (Homo sapiens, UniProt Q8N5J4 1-248).
T2 sequence: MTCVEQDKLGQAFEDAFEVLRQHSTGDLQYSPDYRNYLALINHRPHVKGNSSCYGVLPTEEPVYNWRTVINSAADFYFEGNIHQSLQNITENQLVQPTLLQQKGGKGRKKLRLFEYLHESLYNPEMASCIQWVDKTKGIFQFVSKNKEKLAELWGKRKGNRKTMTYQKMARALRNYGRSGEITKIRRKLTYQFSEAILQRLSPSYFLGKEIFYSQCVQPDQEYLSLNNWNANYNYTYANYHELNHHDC
The following applies: protein: recombinant; tags: N-terminal GST; dsDNA, one strand shown. In short, it runs like this: as §1

Test [5] has as its target ELF4 (Homo sapiens, UniProt Q99607 1-663). The following applies: protein: recombinant; tags: N-terminal GST; dsDNA, one strand shown. In short, it runs like this: as §1
Test [6] has as its target T3, ELK4 (Homo sapiens, UniProt P28324-2 1-405).
T3 sequence: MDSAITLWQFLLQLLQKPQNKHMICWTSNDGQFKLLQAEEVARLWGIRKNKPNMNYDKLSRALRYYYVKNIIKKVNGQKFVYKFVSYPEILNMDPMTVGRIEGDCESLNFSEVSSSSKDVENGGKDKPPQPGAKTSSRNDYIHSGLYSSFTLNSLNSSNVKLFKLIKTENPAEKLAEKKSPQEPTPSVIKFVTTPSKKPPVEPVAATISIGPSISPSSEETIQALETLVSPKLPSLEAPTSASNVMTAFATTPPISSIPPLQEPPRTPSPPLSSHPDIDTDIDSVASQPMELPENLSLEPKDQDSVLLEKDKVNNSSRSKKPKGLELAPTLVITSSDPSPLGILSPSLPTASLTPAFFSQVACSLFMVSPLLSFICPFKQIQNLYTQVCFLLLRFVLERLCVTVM
The settings on record: protein: recombinant; tags: N-terminal GST; dsDNA, one strand shown. In short, it runs like this: as §1

Test [7] concerns the target T4, ETV2 (Homo sapiens, UniProt O00321 1-342).
T4 sequence: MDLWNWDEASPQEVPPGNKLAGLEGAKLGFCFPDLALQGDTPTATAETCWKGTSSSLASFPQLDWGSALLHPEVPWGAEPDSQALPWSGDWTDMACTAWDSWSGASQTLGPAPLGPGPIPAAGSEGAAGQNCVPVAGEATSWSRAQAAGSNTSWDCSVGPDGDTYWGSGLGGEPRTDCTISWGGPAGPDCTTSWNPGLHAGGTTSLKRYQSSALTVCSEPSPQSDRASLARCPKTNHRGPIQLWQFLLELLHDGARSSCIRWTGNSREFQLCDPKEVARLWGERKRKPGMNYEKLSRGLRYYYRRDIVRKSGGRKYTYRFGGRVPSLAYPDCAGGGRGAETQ
The following applies: protein: recombinant; tags: N-terminal GST; dsDNA, one strand shown. In short, it runs like this:
as §1

Test [8] concerns the target T5, ELF3 (Homo sapiens, UniProt P78545 1-371).
T5 sequence: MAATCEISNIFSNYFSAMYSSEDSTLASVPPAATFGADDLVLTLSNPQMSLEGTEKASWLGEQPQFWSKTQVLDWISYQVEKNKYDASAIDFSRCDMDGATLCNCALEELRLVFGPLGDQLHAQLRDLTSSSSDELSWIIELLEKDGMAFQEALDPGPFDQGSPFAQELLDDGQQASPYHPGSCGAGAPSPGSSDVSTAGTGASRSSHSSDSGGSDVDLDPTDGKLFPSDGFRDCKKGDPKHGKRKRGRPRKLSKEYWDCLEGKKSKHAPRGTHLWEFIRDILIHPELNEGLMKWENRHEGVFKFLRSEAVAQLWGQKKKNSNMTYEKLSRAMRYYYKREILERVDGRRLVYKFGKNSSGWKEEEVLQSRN
The settings on record: protein: recombinant; tags: N-terminal GST; dsDNA, one strand shown. In short, it runs like this:
as §1

For test [9], the target named is CRX (Homo sapiens, UniProt O43186 1-299). The following applies: protein: recombinant; tags: N-terminal GST; dsDNA, one strand shown. A digest of the protocol: as §1
Sequence of CRX (O43186 whole entry): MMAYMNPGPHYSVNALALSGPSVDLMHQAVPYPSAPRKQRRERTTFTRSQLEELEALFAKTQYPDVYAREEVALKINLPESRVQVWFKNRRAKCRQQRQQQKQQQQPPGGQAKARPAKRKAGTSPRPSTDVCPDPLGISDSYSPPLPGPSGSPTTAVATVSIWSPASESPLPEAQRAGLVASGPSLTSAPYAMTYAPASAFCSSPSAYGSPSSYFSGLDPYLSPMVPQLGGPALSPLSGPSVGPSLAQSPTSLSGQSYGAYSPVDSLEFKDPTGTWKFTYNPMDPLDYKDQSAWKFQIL
Test [10] concerns the target ETV1 (Homo sapiens, UniProt P50549 1-477). The following applies: protein: recombinant; tags: N-terminal GST; dsDNA, one strand shown. A digest of the protocol:
as §1

From publication PMC7862700, “An all-to-all approach to the identification of sequence-specific readers for epigenetic DNA modifications on cytosine” come the findings set out here.

Sequence of ETV1 (P50549 whole entry): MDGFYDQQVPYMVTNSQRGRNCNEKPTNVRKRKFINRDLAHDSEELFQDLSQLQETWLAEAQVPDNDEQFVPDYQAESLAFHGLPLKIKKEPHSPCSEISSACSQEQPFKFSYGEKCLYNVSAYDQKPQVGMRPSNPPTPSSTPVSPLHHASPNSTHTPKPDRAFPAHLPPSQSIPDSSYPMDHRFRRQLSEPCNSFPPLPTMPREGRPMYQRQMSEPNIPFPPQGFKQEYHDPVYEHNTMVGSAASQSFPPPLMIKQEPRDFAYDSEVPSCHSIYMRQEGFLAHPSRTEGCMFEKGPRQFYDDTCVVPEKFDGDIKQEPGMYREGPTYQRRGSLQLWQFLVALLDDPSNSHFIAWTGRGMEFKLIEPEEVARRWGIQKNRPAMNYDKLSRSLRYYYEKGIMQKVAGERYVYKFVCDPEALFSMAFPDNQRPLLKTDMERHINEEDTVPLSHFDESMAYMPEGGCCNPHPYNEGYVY
Sequence of ELF4 (Q99607 whole entry): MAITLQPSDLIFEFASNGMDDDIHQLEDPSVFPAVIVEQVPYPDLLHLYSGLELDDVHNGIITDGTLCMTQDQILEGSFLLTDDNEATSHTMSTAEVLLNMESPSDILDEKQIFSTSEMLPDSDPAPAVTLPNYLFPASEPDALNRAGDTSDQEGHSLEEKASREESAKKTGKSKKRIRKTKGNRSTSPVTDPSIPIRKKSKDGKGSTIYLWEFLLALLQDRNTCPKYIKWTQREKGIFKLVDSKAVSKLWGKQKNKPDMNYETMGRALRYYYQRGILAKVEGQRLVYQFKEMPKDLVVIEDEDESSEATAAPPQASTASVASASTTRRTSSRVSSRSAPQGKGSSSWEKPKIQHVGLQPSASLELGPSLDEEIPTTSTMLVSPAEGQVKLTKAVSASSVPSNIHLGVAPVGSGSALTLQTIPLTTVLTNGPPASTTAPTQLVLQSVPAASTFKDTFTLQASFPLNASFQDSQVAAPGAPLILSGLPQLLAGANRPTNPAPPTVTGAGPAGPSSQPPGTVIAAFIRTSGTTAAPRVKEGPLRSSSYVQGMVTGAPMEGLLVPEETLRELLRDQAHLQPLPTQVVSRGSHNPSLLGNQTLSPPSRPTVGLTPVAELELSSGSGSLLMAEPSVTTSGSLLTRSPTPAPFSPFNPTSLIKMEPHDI
Sequence of HSF1 (Q00613 whole entry): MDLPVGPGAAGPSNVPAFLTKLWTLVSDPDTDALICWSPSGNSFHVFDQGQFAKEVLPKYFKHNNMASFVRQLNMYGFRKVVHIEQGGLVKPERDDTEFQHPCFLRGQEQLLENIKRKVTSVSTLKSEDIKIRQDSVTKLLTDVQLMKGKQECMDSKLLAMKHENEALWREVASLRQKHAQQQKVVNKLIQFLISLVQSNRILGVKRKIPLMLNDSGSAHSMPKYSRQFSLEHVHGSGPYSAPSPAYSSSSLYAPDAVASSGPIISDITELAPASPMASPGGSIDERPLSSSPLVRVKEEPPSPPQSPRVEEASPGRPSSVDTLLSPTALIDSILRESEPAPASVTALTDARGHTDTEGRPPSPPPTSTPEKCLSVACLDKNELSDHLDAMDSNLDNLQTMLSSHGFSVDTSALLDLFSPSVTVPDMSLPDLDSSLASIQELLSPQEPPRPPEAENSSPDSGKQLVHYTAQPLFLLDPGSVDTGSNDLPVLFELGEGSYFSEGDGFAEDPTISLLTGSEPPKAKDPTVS

For the sequence GAAATA, the binding signal is 1.54 fold enrichment (6-mer frequency, TF over GST control) in test [1]; 1.63 fold enrichment (6-mer frequency, TF over GST control) in test [2]; 1.21 fold enrichment (6-mer frequency, TF over GST control) in [3]; 1.43 fold enrichment (6-mer frequency, TF over GST control) in test [4]; 1.35 fold enrichment (6-mer frequency, TF over GST control) in [5]; 1.39 fold enrichment (6-mer frequency, TF over GST control) in test [6]. Further, the binding signal in [7] is 1.42 fold enrichment (6-mer frequency, TF over GST control); in test [8] it was 1.62 fold enrichment (6-mer frequency, TF over GST control); in [9] it was 1.11 fold enrichment (6-mer frequency, TF over GST control); in test [10] it was 1.54 fold enrichment (6-mer frequency, TF over GST control).

For the sequence AAGTTA, the binding signal in test [1] was 1.15 fold enrichment (6-mer frequency, TF over GST control); in test [2], 1.26 fold enrichment (6-mer frequency, TF over GST control); in test [3] it was 1.09 fold enrichment (6-mer frequency, TF over GST control); in test [4], 1.27 fold enrichment (6-mer frequency, TF over GST control); in test [5] it was 1.28 fold enrichment (6-mer frequency, TF over GST control); in [6] it was 1.19 fold enrichment (6-mer frequency, TF over GST control). Further, the binding signal in test [7] is 1.27 fold enrichment (6-mer frequency, TF over GST control); in test [8], 1.15 fold enrichment (6-mer frequency, TF over GST control); in test [9], 1.26 fold enrichment (6-mer frequency, TF over GST control); in test [10], 1.23 fold enrichment (6-mer frequency, TF over GST control).

Consider ACGTCT, for which the binding signal in [1] was 1.13 fold enrichment (6-mer frequency, TF over GST control); in test [2] it was 1.12 fold enrichment (6-mer frequency, TF over GST control); in [3] it was 1.21 fold enrichment (6-mer frequency, TF over GST control); in test [4], 1.17 fold enrichment (6-mer frequency, TF over GST control); in test [5], 1.28 fold enrichment (6-mer frequency, TF over GST control); in test [6], 1.12 fold enrichment (6-mer frequency, TF over GST control). In addition, the binding signal in [7] was 1.18 fold enrichment (6-mer frequency, TF over GST control); in [8] it was 1 fold enrichment (6-mer frequency, TF over GST control); in test [9], 1.09 fold enrichment (6-mer frequency, TF over GST control); in test [10], 1.14 fold enrichment (6-mer frequency, TF over GST control).

On to AAACAT, for which the binding signal in test [1] is 1.45 fold enrichment (6-mer frequency, TF over GST control); in [2] it was 1.57 fold enrichment (6-mer frequency, TF over GST control); in test [3], 1.48 fold enrichment (6-mer frequency, TF over GST control); in [4] it was 1.53 fold enrichment (6-mer frequency, TF over GST control); in test [5], 1.53 fold enrichment (6-mer frequency, TF over GST control); in [6], 1.49 fold enrichment (6-mer frequency, TF over GST control). Moreover, the binding signal in test [7] was 1.53 fold enrichment (6-mer frequency, TF over GST control); in test [8], 1.53 fold enrichment (6-mer frequency, TF over GST control); in test [9], 1.32 fold enrichment (6-mer frequency, TF over GST control); in test [10] it was 1.43 fold enrichment (6-mer frequency, TF over GST control).

Regarding AATGGC, the binding signal in [1] was 1.52 fold enrichment (6-mer frequency, TF over GST control); in [2], 1.42 fold enrichment (6-mer frequency, TF over GST control); in test [3], 1.28 fold enrichment (6-mer frequency, TF over GST control); in [4], 1.61 fold enrichment (6-mer frequency, TF over GST control); in test [5], 1.29 fold enrichment (6-mer frequency, TF over GST control); in test [6], 1.52 fold enrichment (6-mer frequency, TF over GST control). Further, the binding signal in test [7] is 1.26 fold enrichment (6-mer frequency, TF over GST control); in test [8] it was 1.55 fold enrichment (6-mer frequency, TF over GST control); in [9] it was 1.26 fold enrichment (6-mer frequency, TF over GST control); in test [10] it was 1.44 fold enrichment (6-mer frequency, TF over GST control).

Turning to TTGGTG, the binding signal in [1] was 1.22 fold enrichment (6-mer frequency, TF over GST control); in [2], 1.32 fold enrichment (6-mer frequency, TF over GST control); in test [3] it was 1.18 fold enrichment (6-mer frequency, TF over GST control); in test [4], 1.32 fold enrichment (6-mer frequency, TF over GST control); in test [5], 1.3 fold enrichment (6-mer frequency, TF over GST control); in test [6] it was 1.44 fold enrichment (6-mer frequency, TF over GST control). Moreover, the binding signal in test [7] was 1.52 fold enrichment (6-mer frequency, TF over GST control); in test [8] it was 1.3 fold enrichment (6-mer frequency, TF over GST control); in [9], 1.28 fold enrichment (6-mer frequency, TF over GST control); in [10], 1.41 fold enrichment (6-mer frequency, TF over GST control).

Take AGCCTT: the binding signal in [1] was 1.15 fold enrichment (6-mer frequency, TF over GST control); in test [2], 1.13 fold enrichment (6-mer frequency, TF over GST control); in test [3] it was 1.26 fold enrichment (6-mer frequency, TF over GST control); in [4], 1.17 fold enrichment (6-mer frequency, TF over GST control); in test [5], 1.18 fold enrichment (6-mer frequency, TF over GST control); in [6], 1.03 fold enrichment (6-mer frequency, TF over GST control). In addition, the binding signal in [7] was 1.2 fold enrichment (6-mer frequency, TF over GST control); in test [8] it was 1.23 fold enrichment (6-mer frequency, TF over GST control); in [9] it was 1.42 fold enrichment (6-mer frequency, TF over GST control); in [10] it was 1.17 fold enrichment (6-mer frequency, TF over GST control).

With ATATCT, the binding signal in test [1] was 1.15 fold enrichment (6-mer frequency, TF over GST control); in test [2] it was 1.1 fold enrichment (6-mer frequency, TF over GST control); in [3], 1.26 fold enrichment (6-mer frequency, TF over GST control); in test [4] it was 1.1 fold enrichment (6-mer frequency, TF over GST control); in [5], 1.17 fold enrichment (6-mer frequency, TF over GST control); in [6], 1.2 fold enrichment (6-mer frequency, TF over GST control). In addition, the binding signal was 1.3 fold enrichment (6-mer frequency, TF over GST control) in [7]; 1.21 fold enrichment (6-mer frequency, TF over GST control) in [8]; 1.39 fold enrichment (6-mer frequency, TF over GST control) in [9]; 1.16 fold enrichment (6-mer frequency, TF over GST control) in test [10].
